Rows were chosen to be rich in hits. Some 2.4% of all compounds tested hit in one or more screens of this group.
TRAIL sens C8 = sensitizes caspase-8 expressing cells to TRAIL; NB7+C8 cells + TRAIL, ATPlite viability luminescence; inhibition (viability loss, TRAIL sensitization), % at 10 µM; hit rate 1% among 360,000;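 active means compounds causing at least 50% loss of cell viability in the single-dose screen, relative to plate controls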
STAT1 blocker = STAT1 signaling inhibition. hit rate 0.35% among 200,000. inhibition, % at 5.5 µM. AID 920. NIH 3T3 STAT1-luciferase reporter, IFN-gamma, luminescence;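 active means inhibition above a set limit, the mean inhibition across all tested compounds plus 3 SD, cut at about 34% in these data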;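 further: 0% = IFN-gamma with DMSO and 100% = IFN-gamma with 300 µM nifuroxazide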
PPC-1+TRAIL kill = compounds killing PPC-1 cancer cells with TRAIL present (potentiator screen, no TRAIL-free arm); PPC-1 cells + TRAIL, ATPLite viability luminescence; cell killing (% activity), % at 4 µM or 5 µM; hit rate 0.41% among 220,000;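 active means cell killing above 50% in the first pass at 4 µM, then a duplicate retest at 5 µM averaging 50% or more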;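 further: plate controls were cells with TRAIL plus DMSO for no effect and medium-only wells lacking cells for full effect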
HSP90 refold inh = HSP90 refolding inhibition in rabbit reticulocyte lysate; luciferase refolding luminescence, 3 h; inhibition, % at 5.6 µM; hit rate 0.91% among 290,000; AID 1789;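 active means inhibition above the screen-wide mean plus 3 SD, computed separately per campaign, cut at about 16% in these data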;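 further: 0% = DMSO wells and 100% = 60 µM geldanamycin wells; inhibitors lower the luminescence because luciferase stays unfolded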
HSF1 inh = HSF1 inhibition. NIH3T3-HGL HSE-luciferase, MG132-induced, luminescence 8 h; stronger effect = lower value. activity change, negative = inhibition, % at 7.5 µM (by protocol). AID 2098. hit rate 0.77% among 300,000;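 active means more than half of replicate wells show activity change below -50%, luminescence cut by over half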;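 further: luciferase reports HSF-1 transcriptional activity via heat shock element; 0% = median of DMSO wells and -100% = zero luminescence signal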
STAT3 inh = inhibitors of IL-6 induced STAT3 signaling | inhibition, % at 5.5 µM | U3A cells, IL-6 STAT3-luciferase reporter, luminescence; host cell line lacks STAT1 | AID 862 | hit rate 0.89% among 190,000;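 active means inhibition above the mean inhibition across all screened compounds plus 3 SD, cut at about 44% in these data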;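 further: 0% = DMSO only wells and 100% = 100 µM nifuroxazide control wells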
The depositor's hits bear a star; ? = inconclusive; . = no result given.

SMILES	TRAIL sens C8	STAT1 blocker	PPC-1+TRAIL kill	HSP90 refold inh	HSF1 inh	STAT3 inh
O=S(=O)(c1ccc(SCc2ccc(Br)cc2)nc1)N1CCCCC1	25	.	.	.	.	.
C#CCOCCOCCOCCNc1nc(N2CCN(C(=O)[C@H](CCC(=O)O)n3cc(C(N)CC(C)C)nn3)CC2)nc(N2CCN(C(=O)[C@H](CCC(=O)O)n3cc(C(N)CC(C)C)nn3)CC2)n1 (some centres undefined)	-8	3	0	17*	-5	.
CC(C)(C)C(C(=O)NC1CCCC1)N1CCN(c2ncccc2C#N)CC1 (centres undefined)	-6	.	.	.	.	.
CC(=O)NCC1=C(NC(C)=O)C2CC1C(C)(C)C2C (centres undefined)	.	-3	24	5	-53*	4
CC(C)NC(=O)c1cc2nc(-c3ccco3)cc(C(F)(F)F)n2n1	10	-3	4	1	0	12
Cn1c(COc2ccccc2)nnc1SCC(=O)NCc1ccccc1	-4	0	10	-2	-6	-5
CC(/C=C1\SC(=O)N(CCCC(=O)O)C1=O)=C\c1ccccc1	12	36*	23	37*	-73*	84*
CCCOc1ccc(NC(N)=O)cc1OCCC	8	-9	16	4	-68*	-3
O=C(Nc1ccccc1Cl)C(=O)c1cn(CC(=O)N2CCOCC2)c2ccccc12	54*	.	.	-2	-6	.
O=C(NC1CCCCC1)C(c1ccnc2ccccc12)n1c(=O)c(-c2ccccc2)nc2ccccc21 (centres undefined)	17	.	.	.	.	.
CC(C)CNS(=O)(=O)c1ccc(CCC(=O)N2CCOCC2)cc1	16	9	24	2	-73*	2
C#CCN1C(=O)S/C(=C/C=C/c2ccc(N(C)C)cc2)C1=O	21	-40	23	21*	.	0
Cc1ccc(C(=O)N/C(=C\c2ccc(-c3ccccc3[N+](=O)[O-])o2)C(=O)NCCCN(C)C)cc1	49*	.	.	1	3	.
CN(C)CCCN(C(=O)/C=C/c1cccs1)c1nc2c(F)cccc2s1	55*	0	14	3	1	13
Cc1ccc(OCc2cc(C(=O)N(C)CCc3nc4ccccc4[nH]3)no2)cc1C	11	.	.	1	-88*	.
CC(=O)c1cccc(NC(=O)C2Cc3c(-c4ccc(Cl)cc4)ccnc3O2)c1 (centres undefined)	16	.	.	.	.	.
C/C(=N\NC1=NCCN1)c1ccc(N)c([N+](=O)[O-])c1	11	.	6	4	-72*	.
COc1ccc(/C=C/C(=O)Nc2ccccc2C(F)(F)F)cc1	6	-43	18	-4	16	-13
CN(CCO)c1cc(Sc2nc3ccccc3s2)c2nonc2c1[N+](=O)[O-]	60*	-6	9	3	41	-7
Cc1ccccc1C(=O)Nc1nnc(CC(=O)N/N=C/c2ccco2)s1	-2	.	4	6	-80*	.
CC1(c2nnnn2-c2ccc3c(c2)OCCO3)CCC(=O)N1CCc1ccc(O)cc1 (centres undefined)	-3	.	.	.	.	.
C=CC(=O)N1C/C(=C/c2ccc(Cl)cc2)C(=O)/C(=C\c2ccc(Cl)cc2)C1	93*	.	.	.	.	.
Cc1ccc(Cn2c(Sc3ncccn3)nc3c2c(=O)[nH]c(=O)n3C)cc1	19	4	22	2	-65*	5
O=C(c1ccc(CS(=O)c2ccccc2Cl)o1)N1CCN(C2CCCCC2)CC1 (centres undefined)	19	.	.	.	.	.
C=CCN1C(=O)C(=Cc2ccc3c(c2)CCC3)SC1=S	92*	.	.	.	.	.
SMILES	TRAIL sens C8	STAT1 blocker	PPC-1+TRAIL kill	HSP90 refold inh	HSF1 inh	STAT3 inh
O=C(Nc1ccc(-n2ccnc2P(=O)(O)c2ccccc2)cc1)c1ccccc1Cl	0	-3	-2	-1	-55*	5
CC(C)C[C@@H]1NC(=O)[C@H](Cc2ccccc2)N(C)C(=O)[C@H](C)NC(=O)c2ccccc2NC(=O)[C@H](Cc2ccc(O)cc2)N(C)C1=O	25	.	6	.	-42	.
O=C(NC1=C(NC2CCS(=O)(=O)C2)C(=O)c2ccccc2C1=O)c1ccccc1 (centres undefined)	52*	8	23	3	2	-2
C#CCN1C(=O)S/C(=C\c2ccc(-c3ccc(Cl)c(C(=O)O)c3)o2)C1=O	11	.	.	23*	25	.
COc1ccccc1NC(=O)C(=O)Nc1ccccn1	21	-39	34	4	28	-52
Cc1cc(Cl)cc2sc(NC(=O)c3ccco3)nc12	10	.	.	0	20	.
COC(=O)c1cc2c(n1S(=O)(=O)c1ccc(C)cc1)C(=O)C(=O)c1[nH]cc(C(=O)OCc3ccccc3)c1-2	93*	.	.	.	.	.
COCCN1C(=O)COc2ccccc2C1C(=O)NC1CCCC1 (centres undefined)	10	.	.	.	.	.
CC(=O)N1CCc2c(sc(NC(=O)C3CC3)c2-c2nc3ccccc3s2)C1	-2	0	-19	-1	0	-4
CCC(=O)OC1(C(C)=O)CCC2C3CCC4=CC(=O)CCC4(C)C3CCC21C (centres undefined)	11	.	.	.	.	.
O=C(NC1CCCCCCC1)c1cc(F)c(F)cc1Cl	5	-32	21	-3	23	-6
CCC/C=C/c1ccc(CN2C(C)C(=O)N(Cc3cn(CC4CCCCC4)nn3)CCS2(=O)=O)cc1 (centres undefined)	-8	.	.	.	.	.
O=C1c2ccccc2C(c2nnnn2-c2ccc3c(c2)OCCO3)N1Cc1ccco1 (centres undefined)	-9	.	.	.	.	.
CC1(C(=O)NS(=O)(=O)C2CC2)CCN(C(=O)c2ccccc2F)C1 (centres undefined)	-9	.	.	.	.	.
O=C(c1cccs1)N1C[C@H](O)[C@@H](n2cc(C3CC3)nn2)C[C@@H]1c1ccccc1	-7	.	.	.	.	.
O=C(CSc1ncccc1-c1nc2ccccc2[nH]1)NC1CC1	11	6	4	1	-5	16
COc1ccc2nc(NC(=O)CN3CCOCC3)sc2c1	0	-15	23	7	-89*	-4
CC(C)(C)c1ccc(-c2nc(N)nc(N)n2)cc1	30	.	15	0	6	.
CC(CN1CCOCC1)OC(=O)C(c1ccccc1)c1ccccc1 (centres undefined)	-11	6	-1	0	-63*	3
COc1ccc(-c2cc(=O)n(CCC#N)[nH]2)cc1	-13	-7	14	65*	14	-5
COc1cc(C(=O)Nc2ccccc2NC(=O)c2cc(OC)c(OC)c(OC)c2)cc(OC)c1OC	2	.	.	-1	-69*	.
Cc1ccc(N2C(=O)NC(NS(=O)(=O)c3ccccc3)(C(F)(F)F)C2=O)cc1 (centres undefined)	-13	.	.	-2	-79*	.
CCOC(=O)Cc1csc(NC(=S)NC(=O)c2ccc(Cl)cc2)n1	51*	-1	18	5	?	4
O=C(/C=C/c1ccccc1)Nc1ccc2c(c1)C(=O)NC2=O	50*	-31	28	-4	11	11
COc1ccc(Cc2c(C(C)(C)C)nc3ccc(Cl)cn23)c(C)c1	-3	.	.	.	.	.
Cc1ccc(S(=O)(=O)N[C@@H](C)CO)cc1	3	.	.	.	.	.
CCCCCc1c(CC)ncn1CCc1ccccc1OC	17	.	.	.	.	.

Screening results: PubChem, several laboratories
